Rows were chosen to be rich in hits. Some 1.3% of all compounds tested hit in one or more screens of this group.
AMA1-RON2 inh = qHTS for Inhibitors of AMA1-RON; Towards Development of Antimalarial Drug Lead: Primary Screen | Potency, µM (highest dose often 58.2 µM), for the others: at the highest dose activity change, negative = inhibition, most hits filed as inhibitors | 360,000 compounds, 0.2% hits | AlphaScreen AMA1-biotinylated RON2 peptide binding;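 note: 0% = vehicle wells and -100% = peptide control; nearly all actives have a fitted effect of over 45% in size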
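AMA1 (3D7) with his tag at 25 nM final met compounds first, then biotinylated RON2 peptide at 25 nM; detection used donor plus acceptor beads, 10 µg/mL apiece, read by AlphaScreen after 30 min at room temperature.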
VACV mCherry inh = qHTS for Stage-Specific Inhibitors of Vaccinia Orthopoxvirus: mCherry Reporter Primary qHTS; Vaccinia virus mCherry reporter infection, fluorescence; AID 720579, 2013; 310,000 compounds, 0.63% hits; Potency, µM (top dose mostly 36.5 µM), without a hit: at the top dose activity change, negative = inhibition, usual class: inhibitors; calls by dose curve; tested in A549 cells; note: % is set by controls: 0 for no effect and ±100 for the full control effect; nearly all actives have a fitted effect of over 35% in size
AmpC inh no detg = qHTS Inhibitors of AmpC Beta-Lactamase (assay without detergent); P00811; AmpC nitrocefin hydrolysis, absorbance 480 nm, 0.0001% Triton; Potency, µM (highest dose often 57.1 µM), inactives show at the top dose activity change, negative = inhibition, usual class: inhibitors; 330,000 compounds, 0.52% hits;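 note: plate controls were no compound for no effect and no enzyme for full effect; nearly all actives have a fitted effect of over 20% in size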
Target sequence (P00811 whole entry, looked up): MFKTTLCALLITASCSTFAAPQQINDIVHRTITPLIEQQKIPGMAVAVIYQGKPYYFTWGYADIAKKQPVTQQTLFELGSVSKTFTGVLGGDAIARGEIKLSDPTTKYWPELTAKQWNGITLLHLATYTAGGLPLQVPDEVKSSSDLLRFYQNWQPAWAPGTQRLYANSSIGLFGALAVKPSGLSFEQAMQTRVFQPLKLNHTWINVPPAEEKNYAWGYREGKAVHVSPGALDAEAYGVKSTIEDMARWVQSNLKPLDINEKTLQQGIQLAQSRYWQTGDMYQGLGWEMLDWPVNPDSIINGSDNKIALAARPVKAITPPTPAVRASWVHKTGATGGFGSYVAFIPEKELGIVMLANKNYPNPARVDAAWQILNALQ
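20 mM phosphate pH 7.0 + 0.01% (detergent screen) or 0.0001% Triton X-100; 5.3 nM AmpC reagent; cpd preinc 15 min RT; nitrocefin (800 uM stock) to start; A480 q20 s × 4 min; Activity was normalised to no-enzyme and no-compound control wells.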
Vaccinia Venus = qHTS for Stage-Specific Inhibitors of Vaccinia Orthopoxvirus: Venus Reporter Primary qHTS. Vaccinia virus Venus reporter expression, fluorescence. Potency, µM (titrated, usually from 36.5 µM), for the others: at the top dose activity change, negative = inhibition, hits mostly inhibitors. 330,000 compounds, 0.46% hits. AID 720580, 2013; calls by dose curve; tested in A549 cells; note: % is set by controls: 0 for no effect and ±100 for the full control effect; nearly all actives have a fitted effect of over 30% in size
SARS PLP yeast = qHTS of Yeast-based Assay for SARS-CoV PLP; S. cerevisiae expressing SARS-CoV PLpro, growth rescue; Potency, µM (series often up to 32.9 µM), inactives show top-dose activity, positive = growth rescue, hits mostly activators; 330,000 compounds, 0.19% hits; calls by dose curve; note: 0% is about no effect; nearly all actives have a fitted effect of over 55% in size
AmpC detergent = qHTS Inhibitors of AmpC Beta-Lactamase (assay with detergent) | P00811 | AmpC hydrolysis of nitrocefin, absorbance 480 nm, 0.01% Triton | Potency, µM (highest dose often 114 µM), inactives show at the highest dose activity change, negative = inhibition, most hits filed as inhibitors | 370,000 compounds, 0.041% hits | AID 485294, 2010;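 note: 0% = no-compound wells and -100% = no-enzyme wells; nearly all actives have a fitted effect of over 25% in size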
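AmpC (5.3 nM in the dispensed reagent) in 20 mM phosphate pH 7.0 with 0.01% (detergent screen) or 0.0001% Triton X-100 was preincubated with compounds for 15 min at room temperature. Nitrocefin was then added from an 800 uM solution, and hydrolysis was followed at 480 nm.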
Active calls of the source: *. Unless noted, calls come from the whole dose curve; as a rule, active = well fitted curve in the direction sought with a large enough effect; inconclusive = small, poorly fitted or top-dose-only effect, or another doubt; inactive = no such curve, though single readings can be large; an effect the other way counts as inactive or inconclusive. Potency is the fitted concentration of half-maximal effect.

For Cn1cnc([N+](=O)[O-])c1Sc1nc2ccccc2[nH]1 the results were AMA1-RON2 inh 8%, VACV mCherry inh inconclusive, AmpC inh no detg -2%, Vaccinia Venus -24%, SARS PLP yeast 0% and AmpC detergent 6%.
For CCCCn1c(-c2ccc(C(C)(C)C)cc2)nc2cc3[nH]c(=O)c(C(C)C)nc3cc21 the results were AMA1-RON2 inh 45%, VACV mCherry inh 10µM*, AmpC inh no detg -6%, Vaccinia Venus inconclusive, SARS PLP yeast -12% and AmpC detergent -5%.
For C#CCOCCOCCOCCNc1nc(N2CCN(C(=O)CCCCCCCCCCNC(=O)[C@H](CCCCN)n3cc(C)nn3)CC2)nc(N2CCN(C(=O)CCCCCCCCCCNC(=O)[C@@H]([C@H](C)O)n3cc(C)nn3)CC2)n1 the results were AMA1-RON2 inh -18%, VACV mCherry inh inconclusive, AmpC inh no detg 235%, Vaccinia Venus 11µM*, SARS PLP yeast 8% and AmpC detergent 5%.
For Cc1cc(C)n(CCC(=O)N/N=C/c2ccc(O)cc2O)n1 the results were AMA1-RON2 inh 77%, VACV mCherry inh 20µM*, AmpC inh no detg -16%, Vaccinia Venus inconclusive, SARS PLP yeast 7% and AmpC detergent -5%.
Screening O=C(Nc1ccc(F)c(F)c1)c1ccc(-n2cncn2)c([N+](=O)[O-])c1 returned AMA1-RON2 inh 6%, AmpC inh no detg -3%, SARS PLP yeast -8% and AmpC detergent 4%.
Screening c1ccc(-c2cn(C[C@H]3CC[C@H](Cn4cc(-c5ccccn5)nn4)O3)nn2)nc1 returned AMA1-RON2 inh 1µM*, VACV mCherry inh -7%, AmpC inh no detg 1%, Vaccinia Venus 0%, SARS PLP yeast 6% and AmpC detergent inconclusive.
Screening Cc1cc(C(=O)NCC2CCC3(CCN(Cc4ccc5ccccc5c4)CC3)O2)n(C)n1 (stereo not given) returned VACV mCherry inh -8% and Vaccinia Venus -29%.
For Cc1cc(C)cc(C(=O)NCCn2cc(C(=O)N3CCSCC3)nn2)c1 the results were VACV mCherry inh -17% and Vaccinia Venus -19%.
For COc1ccc2c3c1OC1C(O)C=CC4C(C2)[N+](C)(C)CCC341 (stereo not given) the results were AMA1-RON2 inh -7%, AmpC inh no detg inconclusive, SARS PLP yeast -1% and AmpC detergent 40µM*.
`COc1ccc(-c2nn(-c3ccccc3)cc2C(=O)Nc2cccc(C(=O)O)c2)cc1[N+](=O)[O-]` gave AMA1-RON2 inh 0%, AmpC inh no detg 3.5µM*, SARS PLP yeast 28% and AmpC detergent -3%.
Screening COc1ccc(C2CC(O)(c3ccccc3)Oc3cc(OC)c(OC)c(OC)c32)cc1 (stereo not given) returned AMA1-RON2 inh -22%, VACV mCherry inh -22%, AmpC inh no detg 11%, Vaccinia Venus -26%, SARS PLP yeast -18% and AmpC detergent 14%.
Screening N#CCC(=O)Nc1sc2c(c1C(N)=O)CCCC2 returned AMA1-RON2 inh 105%, VACV mCherry inh inconclusive, AmpC inh no detg -40%, Vaccinia Venus -7%, SARS PLP yeast 11% and AmpC detergent 0%.
CCCCCCC1CC(CSC(=N)N)OC1=O (stereo not given) was read as AMA1-RON2 inh 8%, AmpC inh no detg -15%, Vaccinia Venus inconclusive, SARS PLP yeast -2% and AmpC detergent 0%.
Screening FC(F)(F)c1cccc(N2CCN(C(=S)NC3CCCC3)CC2)c1 returned AMA1-RON2 inh -8%, AmpC inh no detg 0.25µM*, Vaccinia Venus inconclusive, SARS PLP yeast -12% and AmpC detergent 5%.
COC(=O)[C@@H]1C[C@@H](NC(=O)c2cnsn2)CN1Cc1ccc(Cl)cc1 was read as VACV mCherry inh -20% and Vaccinia Venus -12%.
`CCN1CCCc2cc(CN(CCN3CCOCC3)C(=S)Nc3cccc(Cl)c3)ccc21` gave AMA1-RON2 inh 3.5µM*, VACV mCherry inh inconclusive, AmpC inh no detg 123%, Vaccinia Venus -3%, SARS PLP yeast 8% and AmpC detergent 6%.
For O=C(NCCc1ccccc1)c1ccc2c(c1)N(Cc1ccccc1)C(=O)CS2=O (stereo not given) the results were AMA1-RON2 inh 4%, VACV mCherry inh -3%, AmpC inh no detg 5µM*, Vaccinia Venus -11%, SARS PLP yeast -2% and AmpC detergent inconclusive.
For Cc1ccc(S(=O)(=O)n2nc(C)c(S(=O)(=O)N3CCC(C)CC3)c2C)cc1 the results were VACV mCherry inh 10%, Vaccinia Venus -6% and AmpC detergent 3%.

Screening data: PubChem BioAssay, National Center for Advancing Translational Sciences (NCATS)
